Values joined by “and” are separate entries in the source; they are usually repeats but may differ in a detail not shown here. Equal entries are not always repeated. Active and inactive are the calls of the source.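 The calls were made as follows, unless noted: active = compounds whose cell count with miR-34 switched on is under 0.7 times the count with it off; inactive = the rest.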

In assay [1] the target is 6-phosphogluconate dehydrogenase, decarboxylating (Homo sapiens) (UniProt P52209). Nature of the assay: 6PGD enzyme inhibitors, primary screen, biochemical, human, recombinant enzyme, NADPH absorbance (AID 1159550;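 active = at least 20% inhibition of 6-phosphogluconate dehydrogenase activity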). Particulars: recombinant 6PGD, NADPH absorbance 341 nm; at 10 µM; stronger effect = higher value.
Chain of 6-phosphogluconate dehydrogenase, decarboxylating (Homo sapiens) (P52209 whole entry, looked up): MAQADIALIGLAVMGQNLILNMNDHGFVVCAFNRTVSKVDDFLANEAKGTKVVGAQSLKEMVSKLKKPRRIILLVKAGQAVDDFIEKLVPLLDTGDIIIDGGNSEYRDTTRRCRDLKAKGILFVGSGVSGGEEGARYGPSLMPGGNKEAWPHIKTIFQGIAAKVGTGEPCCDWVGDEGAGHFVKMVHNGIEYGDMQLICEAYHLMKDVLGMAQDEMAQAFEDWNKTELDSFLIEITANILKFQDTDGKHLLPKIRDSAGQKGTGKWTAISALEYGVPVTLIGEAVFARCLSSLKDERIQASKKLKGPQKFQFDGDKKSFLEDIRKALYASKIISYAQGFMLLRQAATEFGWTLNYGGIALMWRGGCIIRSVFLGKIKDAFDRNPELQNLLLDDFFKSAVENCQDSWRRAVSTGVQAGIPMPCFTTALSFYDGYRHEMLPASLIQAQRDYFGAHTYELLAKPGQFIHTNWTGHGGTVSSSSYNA
The nature of assay [2]: sensitizers of A549 cells to miR-34 induction, primary screen, imaging, A549 dox-inducible miR-34, nuclei and caspase counts (AID 1347080). Conditions: A549 miR-34 inducible, Hoechst nuclei count, 48 h.
Assay [3] is described as follows: liver-stage malaria parasite growth inhibition, primary screen, cell-based, HepG2, luciferase luminescence, HepG2 viability (AID 624349; in the data active = parasite load remaining mostly below about 12%, no sharp cut-off; inactive = mostly above about 10%;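 also: 100% = mean of DMSO negative control wells on the same plate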). Conditions: P. berghei liver stage in HepG2, luciferase luminescence, concentration not given here; parasite load remaining: stronger effect = lower value; viability: measured here: HepG2 viability without parasites.
A short description of assay [4]: survival rescue of mitochondrial mutant cells in low glucose, primary screen, MELAS cybrids, Rieske KO mouse fibroblasts, CellTiter-Glo (AID 1508586;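 active = mean z-score across replicates of 1.96 or higher in either the MELAS or the Rieske mutant cell line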;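 also: z relative to plate mean and SD of compound and empty wells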).
The target of assay [5] is NAD(+) hydrolase SARM1 (Homo sapiens) (UniProt Q6SZW1). The experiment in a line: SARM1 TIR NADase inhibitors, cell lysate, NAD-Glo luminescence (AID 1508614;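 active = compound whose remaining NAD level is above about 45 nM, limit read from the data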;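 also: higher remaining NAD means stronger inhibition of SARM1 NADase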). Conditions: SAM-TIR HEK293T lysate NADase, at 1 µM, stronger effect = higher value.
Chain of NAD(+) hydrolase SARM1 (Homo sapiens) (Q6SZW1 whole entry, looked up, the tested form may be a part): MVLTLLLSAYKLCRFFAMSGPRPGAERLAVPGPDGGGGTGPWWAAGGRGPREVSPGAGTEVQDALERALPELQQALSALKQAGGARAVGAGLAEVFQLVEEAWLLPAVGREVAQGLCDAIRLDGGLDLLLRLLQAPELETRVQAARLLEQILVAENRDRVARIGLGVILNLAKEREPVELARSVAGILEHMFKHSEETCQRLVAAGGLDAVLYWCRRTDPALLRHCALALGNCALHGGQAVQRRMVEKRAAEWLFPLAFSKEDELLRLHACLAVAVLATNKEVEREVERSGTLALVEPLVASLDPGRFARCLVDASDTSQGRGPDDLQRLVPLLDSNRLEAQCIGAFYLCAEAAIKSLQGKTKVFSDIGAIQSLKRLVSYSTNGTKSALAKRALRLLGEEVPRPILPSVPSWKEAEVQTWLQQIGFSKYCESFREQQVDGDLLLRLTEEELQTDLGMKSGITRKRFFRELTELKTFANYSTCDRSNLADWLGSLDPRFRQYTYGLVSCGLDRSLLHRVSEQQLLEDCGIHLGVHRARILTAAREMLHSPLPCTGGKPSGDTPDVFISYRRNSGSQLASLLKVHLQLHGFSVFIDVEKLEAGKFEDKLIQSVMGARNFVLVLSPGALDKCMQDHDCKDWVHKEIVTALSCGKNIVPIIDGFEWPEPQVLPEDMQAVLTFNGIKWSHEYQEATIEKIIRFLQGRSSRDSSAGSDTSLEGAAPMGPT
Assay [6] deals with Mitogen-activated protein kinase 7 (Homo sapiens) (UniProt Q13164). The experiment in a line: ERK5 transactivation activators in reporter cells, primary screen, cell-based, HTS (AID 1508626;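 active = luciferase signal above three times the same-plate solvent-only control wells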;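 also: luciferase driven by Gal4-ERK5 fusion binding five Gal4 sites before minimal TATA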). Particulars: HeLa Gal4-ERK5 transactivation, 18 h, at 5 µM, stronger effect = higher value.
Chain of Mitogen-activated protein kinase 7 (Homo sapiens) (Q13164 whole entry, looked up, the tested form may be a part): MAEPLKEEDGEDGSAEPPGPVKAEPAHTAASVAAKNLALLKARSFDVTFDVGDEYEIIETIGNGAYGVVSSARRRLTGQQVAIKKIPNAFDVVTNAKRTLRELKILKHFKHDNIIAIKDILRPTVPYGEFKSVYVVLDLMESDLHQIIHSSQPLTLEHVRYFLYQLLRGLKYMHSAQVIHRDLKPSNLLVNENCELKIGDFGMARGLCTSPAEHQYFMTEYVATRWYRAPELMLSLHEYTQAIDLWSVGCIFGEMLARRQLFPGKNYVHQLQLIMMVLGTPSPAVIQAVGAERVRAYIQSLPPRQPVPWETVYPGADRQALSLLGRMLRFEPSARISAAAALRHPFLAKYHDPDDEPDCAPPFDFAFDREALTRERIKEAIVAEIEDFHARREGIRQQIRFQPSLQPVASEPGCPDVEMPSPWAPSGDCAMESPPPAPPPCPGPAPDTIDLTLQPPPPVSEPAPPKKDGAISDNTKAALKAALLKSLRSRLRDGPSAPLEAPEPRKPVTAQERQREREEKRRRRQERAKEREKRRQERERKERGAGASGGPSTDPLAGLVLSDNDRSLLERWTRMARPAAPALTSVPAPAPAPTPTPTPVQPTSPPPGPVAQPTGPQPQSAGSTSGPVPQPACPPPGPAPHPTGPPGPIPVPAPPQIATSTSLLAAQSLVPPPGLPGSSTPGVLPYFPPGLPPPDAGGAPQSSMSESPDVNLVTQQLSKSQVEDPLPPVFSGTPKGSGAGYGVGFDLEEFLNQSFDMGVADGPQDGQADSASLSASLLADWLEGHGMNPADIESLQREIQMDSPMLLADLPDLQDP
[7] abbreviates: stronger effect = lower value, cell number ratio, induced over uninduced.
The mark [8] stands for this setting: measured here: relative caspase fold change +Dox/-Dox.
Setting [9] is: measured here: total cells with miR-34 induction, stronger effect = lower value.
The mark [10] stands for this setting: measured here: total cells without miR-34 induction.
[11] abbreviates: MELAS cybrid survival, CellTiter-Glo 48 h, stronger effect = higher value.
[12] abbreviates: Rieske KO mouse fibroblast survival, CellTiter-Glo 72 h.

In the case of `CCCCC/C=C\C/C=C\C/C=C\C/C=C\CCCC(=O)O`, in assay [1], the inhibition was 9.46% (inactive). Further, the fold change was 1.06 (inactive) and 1 (inactive) in assay [2] (setting [7]); 1.01 and 0.893 in assay [2] (setting [8]). Also, the cell count in assay [2] (setting [9]) is 5710 and 5370; in assay [2] (setting [10]), 5370 and 5360.

Consider `CO/N=C(\C(=O)N[C@@H]1C(=O)N2C(C(=O)O)=C(COC(N)=O)CS[C@H]12)c1ccco1`, for which the parasite load remaining in assay [3] was 120% (inactive). Moreover, the viability in assay [3] is 107%. Further, the inhibition in assay [1] was -1.88% (inactive). Further, the fold change in assay [2] (setting [7]) was 0.899 (inactive); in assay [2] (setting [8]), 1.25. The cell count came to 8800 in assay [2] (setting [9]) and 9790 in assay [2] (setting [10]). Also, the z-score in assay [4] (setting [11]) was -0.736 (inactive); in assay [4] (setting [12]), -1.31. In addition, in assay [5], the remaining NAD is 10 nM (inactive). Besides, in assay [6], the luciferase signal was 48 AU (inactive).

`CC[C@H](CO)NCCN[C@H](CC)CO`: the parasite load remaining in assay [3] is 28.5% (inactive) and 112% (inactive). Moreover, the viability in assay [3] was 48.5% and 92.2%. In addition, in assay [1], the inhibition is -0.439% (inactive). In addition, the fold change was 0.912 (inactive) in assay [2] (setting [7]) and 0.977 in assay [2] (setting [8]). Besides, the cell count amounted to 8580 in assay [2] (setting [9]) and 9410 in assay [2] (setting [10]). For the same molecule, the results for the z-score in assay [4] (setting [11]) and in assay [4] (setting [12]) were 0.519 (inactive) and 0.22, respectively.

These data come from PubChem BioAssay.
